The values below come from PubChem BioAssay AID2561 (National Center for Advancing Translational Sciences (NCATS), 2010).

Results filed as inconclusive are left out. Values without a mark were called inactive. Calls of active or inactive are those of the source. Calls come from the whole dose curve; as a rule, active = well fitted inhibition curve with a large enough effect; inconclusive = small, poorly fitted or top-dose-only effect, or effect the other way; inactive = flat fitted curve, though single readings scatter.
Potency is the fitted concentration of half-maximal effect.

Pyruvate kinase (Leishmania mexicana), sequence (Q27686 whole entry, looked up): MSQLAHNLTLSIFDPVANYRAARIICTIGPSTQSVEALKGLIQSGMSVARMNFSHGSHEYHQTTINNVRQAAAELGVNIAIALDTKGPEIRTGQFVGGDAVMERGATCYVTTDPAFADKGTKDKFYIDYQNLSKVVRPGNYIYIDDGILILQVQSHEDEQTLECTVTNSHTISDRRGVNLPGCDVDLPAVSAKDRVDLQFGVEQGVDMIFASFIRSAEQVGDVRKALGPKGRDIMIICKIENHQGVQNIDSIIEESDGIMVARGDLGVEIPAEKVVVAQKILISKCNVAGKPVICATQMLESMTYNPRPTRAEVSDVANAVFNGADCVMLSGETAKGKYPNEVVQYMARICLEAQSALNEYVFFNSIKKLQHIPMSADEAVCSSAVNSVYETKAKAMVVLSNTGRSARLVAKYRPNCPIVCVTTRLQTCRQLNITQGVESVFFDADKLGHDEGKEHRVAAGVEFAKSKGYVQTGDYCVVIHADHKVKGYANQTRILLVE

In this experiment the target is Pyruvate kinase (Leishmania mexicana) (UniProt Q27686). As to the kind of experiment: Confirmation Assay for Inhibitors of Leishmania Mexicana Pyruvate Kinase (LmPK): for Probe SAR.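 For activity change, negative = inhibition: plate controls were uninhibited enzyme for no effect and no enzyme wells for full effect.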 The conditions noted are these: purified LmPK, ATP generation, Kinase-Glo luminescence; series mostly up to 57.5 µM; activity change, negative = inhibition: at the top concentration. The text has this:
NIH Chemical Genomics Center [NCGC] Malcolm Walkinshaw, Hugh Morgan, Linda Gilmore University of Edinburgh, UK MLPCN Grant: 1 R03 MH085697-01 NCGC Assay Overview: Pyruvate kinase (L. Mexicana) (LmPK) enzyme was supplied as a highly purified (>95% pure) sulphate-free preparation from University of Edinburgh, UK and assayed for its ability to generate ATP from ADP using phosphoenolpyruvate (PEP) as a substrate. ATP generation was detected in a coupled reaction by luciferase-mediated luminescence, an ATP-dependent process. Pyruvate kinase substrates, PEP and ADP, were present in the assay at Km and approximately 10-fold below Km respectively. The enzyme was assayed at an intermediate level of activity to screen for both inhibitors and activators.
NCGC Assay Protocol Summary: Three uL of enzyme mix (kept on ice) in assay buffer (50 mM Imidazole pH7.2, 50 mM KCl, 7 mM MgCl2, 0.01% Tween 20, 0.05% BSA) containing PEP (0.5 mM final concentration) and LmPK (0.1 nM final concentration) was dispensed into white solid bottom 1,536 well microtiter plates. 23 nL of compound were delivered by a pin tool and 1 uL of ADP mix in assay buffer (r.t; 0.1 mM final ADP concentration) was added. Plates were incubated at room temperature for 1 hour. Two uL of detection mix (Kinase-Glo, Promega; at 4 degree Celsius protected from light) was added and luminescence read by a ViewLux (Perkin Elmer) at 1 second exposure/plate. Data were normalized to the uninhibited and AC100 inhibition (no enzyme). To monitor activation, the first column contained a five-fold concentration of LmPK (0.5 nM).
(In Kinase-Glo more light means more ATP remaining.)
In the case of `COc1cc(N2C(=O)c3ccccc3C2=O)c2ncccc2c1`, the “activity change, negative = inhibition” value is 14%.

Consider `Cc1cc(C)c2[nH]c(C3C(=O)c4ccccc4C3=O)cc(=O)c2c1`, for which the “activity change, negative = inhibition” value was -9.19%.

In the case of `O=C1c2ccccc2C(=O)N1c1ccccn1`, the “activity change, negative = inhibition” value was 23.6%.

Consider `O=C1c2ccccc2C(=O)N1c1ccc2ncccc2c1`, for which the “activity change, negative = inhibition” value is 6.91%.

Turning to `Cc1ccc(NS(=O)(=O)c2ccc(Cl)cc2)cc1C`, the “activity change, negative = inhibition” value was 7.67%.

Consider `Cc1ccc(NS(=O)(=O)c2cc3c(cc2N(C)C)NC(=O)CC3)cc1C`, for which the “activity change, negative = inhibition” value was 5.95%.

With `Cc1ccc(NS(=O)(=O)c2cc3c(cc2-c2ccco2)NC(=O)CO3)cc1C`, the “activity change, negative = inhibition” value is 9.07%.

With `CCOc1ccc2c(c1)C(=O)C(c1cc(=O)c3ccccc3[nH]1)C2=O` (stereo not given), the “activity change, negative = inhibition” value is -12.2%.

In the case of `O=C1c2ccccc2C(=O)N1c1cccc2ncccc12`, the “activity change, negative = inhibition” value is 5.45%.

In the case of `Cc1ccc(-c2nc3ccccn3c2Nc2ccccc2C)o1`, the “activity change, negative = inhibition” value is 6.67%.

As to `Cc1ccc(-c2nc3ccc(Cl)cn3c2Nc2ccccc2)o1`, the “activity change, negative = inhibition” value was -0.673%.

On to `COc1cccc2ccc(C3C(=O)c4ccccc4C3=O)nc12`, for which the “activity change, negative = inhibition” value was -3.4%.

For `Cc1ccc(Nc2c(-c3ccsc3)nc3c(C)cccn23)cc1`, the “activity change, negative = inhibition” value is -12%.

In the case of `Cc1ccc(NS(=O)(=O)c2cc3c(cc2N2CCCCC2)NC(=O)CC3)cc1C`, the “activity change, negative = inhibition” value is 10.8%.

In the case of `Cc1ccc(Nc2c(-c3ccc(C)o3)nc3ccccn23)cc1`, the “activity change, negative = inhibition” value was 16.8%.

Regarding `O=C1c2ccccc2C(=O)N1c1cnc2ccccc2c1`, the “activity change, negative = inhibition” value was 9.24%.

Consider `Cc1ccc(NS(=O)(=O)c2ccc(-c3ccccc3)cc2)cc1C`, for which the “activity change, negative = inhibition” value is -0.78%.

On to `O=S1(=O)N=C(Oc2ccc(-c3ccccc3)cc2)c2ccccc21`, for which the Potency is 4.11 µM (active).

`Cc1cc(C)c2nc(C3C(=O)c4ccccc4C3=O)ccc2c1`: the “activity change, negative = inhibition” value was -5.25%.

`O=S1(=O)N=C(Oc2ccccc2Br)c2ccccc21`: the Potency was 5.8 µM (active).

On to `O=C1CCc2cc(S(=O)(=O)Nc3ccc4ccccc4c3)ccc2N1`, for which the “activity change, negative = inhibition” value is 19.4%.

In the case of `CCOc1ccc2[nH]c(C3C(=O)c4ccccc4C3=O)cc(=O)c2c1`, the “activity change, negative = inhibition” value was -13.9%.

On to `Cc1ccc(-c2nc3ccccn3c2Nc2ccc(F)cc2)o1`, for which the “activity change, negative = inhibition” value was 9.62%.

As to `CN(C)c1cccc(S(=O)(=O)N2CCN(S(=O)(=O)c3ccc4c(c3)OCCO4)CC2)c1`, the “activity change, negative = inhibition” value was -6.38%.

`Cc1ccc(NS(=O)(=O)c2cc3c(cc2-c2ccsc2)NC(=O)CO3)cc1C`: the “activity change, negative = inhibition” value is 1.92%.

Take `COC(=O)c1ccccc1S(=O)(=O)Nc1cc(=O)c2ccccc2[nH]1`: the “activity change, negative = inhibition” value is 0.72%.

With `COc1ccc(NS(=O)(=O)c2ccc3c(c2)CCC(=O)N3)cc1`, the “activity change, negative = inhibition” value is 8.64%.

As for `O=C1NS(=O)(=O)C(c2ccccc2)C1c1ccccc1` (stereo not given), the “activity change, negative = inhibition” value was 0.126%.

For the compound `COC(=O)c1ccc2c(c1)S(=O)(=O)N=C2Sc1cc(C)ccc1C`, the Potency was 8.19 µM (active).

As to `O=C1c2ccccc2C(=O)N1c1ncccc1O`, the “activity change, negative = inhibition” value was 5.08%.

As for `CCCCN1C(=O)c2ccccc2C1=O`, the “activity change, negative = inhibition” value is -2.93%.

Turning to `COc1ccc(N2C(=O)c3ccccc3C2=O)cc1`, the “activity change, negative = inhibition” value was 4.39%.

For the compound `Cc1ccc(NS(=O)(=O)c2ccc(N3CCCC3=O)cc2)cc1C`, the “activity change, negative = inhibition” value is 4.2%.

On to `COc1ccccc1NS(=O)(=O)c1ccc2c(c1)CCC(=O)N2`, for which the “activity change, negative = inhibition” value is -2.12%.

On to `CN=c1nc(-c2ccccc2)n(-c2ccccc2)s1`, for which the “activity change, negative = inhibition” value was 11.1%.

Take `CC(=O)Nc1ccc(S(=O)(=O)Nc2ccc(C)c(C)c2)cc1`: the “activity change, negative = inhibition” value was -4.95%.

Consider `O=C1c2ccccc2C(=O)C1c1nccc2ccccc12`, for which the Potency was 18.3 µM (active).

Turning to `O=S1(=O)N=C(Oc2cccc(Br)c2)c2ccccc21`, the Potency is 3.66 µM (active).

Regarding `Cc1ccc(NS(=O)(=O)c2cccc(F)c2)cc1C`, the “activity change, negative = inhibition” value was -2.19%.

With `O=C1NS(=O)(=O)c2cc3c(cc21)C(=O)NS3(=O)=O`, the “activity change, negative = inhibition” value was 2.34%.
